Here are results for 30 compounds from ChEMBL document CHEMBL2218924, “A broad activity screen in support of a chemogenomic map for kinase signalling research and drug discovery” (Biochem J, 2013).

The target in the first experiment is T1, Tyrosine-protein kinase ZAP-70 (Homo sapiens) (UniProt P43403).
T1 sequence (whole entry): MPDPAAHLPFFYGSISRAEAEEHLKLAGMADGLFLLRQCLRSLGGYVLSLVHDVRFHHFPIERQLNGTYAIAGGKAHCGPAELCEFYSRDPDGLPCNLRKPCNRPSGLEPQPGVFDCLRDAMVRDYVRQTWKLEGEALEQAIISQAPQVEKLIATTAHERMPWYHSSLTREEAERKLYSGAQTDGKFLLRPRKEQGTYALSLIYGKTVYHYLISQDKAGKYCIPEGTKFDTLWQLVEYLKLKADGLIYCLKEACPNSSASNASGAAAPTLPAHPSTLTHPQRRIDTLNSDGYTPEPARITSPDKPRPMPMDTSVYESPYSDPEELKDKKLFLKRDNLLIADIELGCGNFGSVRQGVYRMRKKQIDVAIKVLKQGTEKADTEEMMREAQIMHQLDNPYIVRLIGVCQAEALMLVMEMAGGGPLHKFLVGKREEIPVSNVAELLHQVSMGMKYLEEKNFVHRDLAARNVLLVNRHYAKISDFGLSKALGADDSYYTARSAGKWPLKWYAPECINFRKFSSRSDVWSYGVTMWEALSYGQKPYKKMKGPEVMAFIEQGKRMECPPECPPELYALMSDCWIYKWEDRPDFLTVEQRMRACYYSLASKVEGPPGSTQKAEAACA
The settings on record: at 1 µM.
Take `Cn1nc2c3c(cccc31)C(=O)c1ccccc1-2`: the residual activity was 92%. In the case of `COc1ccc(CNc2nc(N(CCO)CCO)nc3c2ncn3C(C)C)cc1`, the residual activity is 102%. On the same count and under the same terms, with `CO[C@@H]1[C@H](N(C)C(=O)c2ccccc2)C[C@H]2O[C@]1(C)n1c3ccccc3c3c4c(c5c6ccccc6n2c5c31)C(=O)NC4` the figure was 70%; with `C[C@@H](N)[C@H]1CC[C@H](C(=O)Nc2ccncc2)CC1`, 92%; with `Cc1cc(Nc2nc(-c3ccccc3)nc3ccccc23)n[nH]1`, 114%.

With `O=C1Nc2ccc(Br)cc2/C1=C\c1cc2c([nH]1)CCCC2`, the residual activity came to 112%. Same read-out and setting: for `Cc1cc2ncc(-c3ccccc3)nc2cc1C` the value was 96%. For the compound `O=C1c2ccccc2-[n+]2ccc3c([nH]c4ccccc43)c21`, the residual activity was 128%. Still for that read-out and setting: for `CO[C@H]1C[C@@H]2CC[C@@H](C)[C@@](O)(O2)C(=O)C(=O)N2CCCC[C@H]2C(=O)O[C@H]([C@H](C)C[C@@H]2CC[C@@H](O)[C@H](OC)C2)CC(=O)[C@H](C)/C=C(\C)[C@@H](O)[C@@H](OC)C(=O)[C@H](C)C[C@H](C)/C=C/C=C/C=C/1C` the value was 104%. Turning to `COc1ccc(S(=O)(=O)N(CCO)c2ccccc2CN(C)C/C=C/c2ccc(Cl)cc2)cc1`, the residual activity was found to be 105%. For the compound `O=C1Nc2ccccc2/C1=C1/Nc2ccccc2/C1=N\OCCC(O)CO` (stereo unspecified), the residual activity came to 97%.

As for `N#Cc1cnc2cnc(NCc3cccnc3)cc2c1Nc1ccc(F)c(Cl)c1`, the residual activity came out at 44%. On the same count and under the same terms, with `Ic1cccc(CSc2nnc(-c3ccncc3)o2)c1` the figure was 101%. Same read-out and setting: for `O=C(Nc1cccc(Nc2cc(Nc3cccc(C(F)(F)F)c3)ncn2)c1)C1CC1` the value was 97%; for `O=[N+]([O-])c1ccc(-c2nc(-c3ccc(F)cc3)c(-c3ccncc3)[nH]2)cc1`, 122%. The same measure, in the same setting: with `N#CC(C#N)=C(N)/C(C#N)=C/c1ccc(O)cc1` the figure was 128%; with `O=Nc1c(-c2c(O)[nH]c3ccccc23)[nH]c2ccccc12`, 79%; with `CN(C)CCCn1cc(C2=C(c3c[nH]c4ccccc34)C(=O)NC2=O)c2ccccc21`, 133%. Take `O=C1Nc2cc(Br)ccc2/C1=C1/Nc2ccccc2/C1=N\O`: the residual activity came to 97%. Same read-out and setting: with `O=C1NC(=O)/C(=C/c2ccc3c(c2)OC(F)(F)O3)S1` the figure was 116%; with `CC(=O)c1ccc(N2CCOCC2)cc1O`, 84%; with `Nc1n[nH]c2nnc(-c3c(-c4ccccc4)nn4ccccc34)cc12`, 100%.

Take `Nc1nc(Nc2ccc(S(N)(=O)=O)cc2)nn1C(=S)Nc1c(F)cccc1F`: the residual activity was 124%.

For `Cn1cnc2cc3c(Nc4cccc(Br)c4)ncnc3cc21`, the residual activity was determined as 87%.

For a further experiment, the target named is Death-associated protein kinase 3 (Homo sapiens) (UniProt O43293). The following applies: at 1 µM.
Chain of Death-associated protein kinase 3 (Homo sapiens) (O43293 whole entry, looked up): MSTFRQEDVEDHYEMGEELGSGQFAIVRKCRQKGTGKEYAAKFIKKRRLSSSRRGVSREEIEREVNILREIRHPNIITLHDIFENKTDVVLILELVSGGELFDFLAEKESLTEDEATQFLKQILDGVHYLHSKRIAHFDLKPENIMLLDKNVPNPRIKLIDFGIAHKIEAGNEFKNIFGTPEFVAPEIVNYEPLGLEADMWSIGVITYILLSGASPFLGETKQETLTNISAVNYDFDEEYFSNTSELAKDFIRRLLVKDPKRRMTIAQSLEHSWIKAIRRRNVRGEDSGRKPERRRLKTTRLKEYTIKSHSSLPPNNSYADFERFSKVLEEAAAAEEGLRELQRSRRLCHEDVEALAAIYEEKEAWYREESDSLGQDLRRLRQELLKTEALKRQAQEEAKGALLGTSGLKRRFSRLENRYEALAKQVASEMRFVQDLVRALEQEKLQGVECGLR
On to `Cn1nc2c3c(cccc31)C(=O)c1ccccc1-2`, for which the residual activity was 77%.

Take `COc1ccc(CNc2nc(N(CCO)CCO)nc3c2ncn3C(C)C)cc1`: the residual activity is 99%. On the same count and under the same terms, for `CO[C@@H]1[C@H](N(C)C(=O)c2ccccc2)C[C@H]2O[C@]1(C)n1c3ccccc3c3c4c(c5c6ccccc6n2c5c31)C(=O)NC4` the value was 56%; for `C[C@@H](N)[C@H]1CC[C@H](C(=O)Nc2ccncc2)CC1`, 101%. For the compound `Cc1cc(Nc2nc(-c3ccccc3)nc3ccccc23)n[nH]1`, the residual activity was determined as 46%. Consider `O=C1c2ccccc2-[n+]2ccc3c([nH]c4ccccc43)c21`, for which the residual activity stood at 73%. Same read-out and setting: with `Cc1ccc(S(=O)(=O)/C=C/C#N)cc1` the figure was 88%; with `c1ccc2c(-c3ccncc3)c[nH]c2c1`, 110%; with `c1ccc(-c2n[nH]c3c2oc2ccccc23)cc1`, 94%. The same measure, in the same setting: with `CO[C@H]1C[C@@H]2CC[C@@H](C)[C@@](O)(O2)C(=O)C(=O)N2CCCC[C@H]2C(=O)O[C@H]([C@H](C)C[C@@H]2CC[C@@H](O)[C@H](OC)C2)CC(=O)[C@H](C)/C=C(\C)[C@@H](O)[C@@H](OC)C(=O)[C@H](C)C[C@H](C)/C=C/C=C/C=C/1C` the figure was 116%.

Regarding `Nc1cccc(-c2cc3c(Oc4cccc(O)c4)ncnc3[nH]2)c1`, the residual activity came to 92%.

With `COc1ccc(S(=O)(=O)N(CCO)c2ccccc2CN(C)C/C=C/c2ccc(Cl)cc2)cc1`, the residual activity came to 96%. On to `O=C1Nc2ccccc2/C1=C1/Nc2ccccc2/C1=N\OCCC(O)CO` (stereo unspecified), for which the residual activity worked out at 63%. On to `COc1cc2ncnc(Nc3ccc(NC(=O)c4ccccc4)cc3)c2cc1OC`, for which the residual activity turned out to be 97%. Still for that read-out and setting: with `N#Cc1cnc2cnc(NCc3cccnc3)cc2c1Nc1ccc(F)c(Cl)c1` the figure was 65%. Turning to `Ic1cccc(CSc2nnc(-c3ccncc3)o2)c1`, the residual activity stood at 107%. As for `O=C(Nc1cccc(Nc2cc(Nc3cccc(C(F)(F)F)c3)ncn2)c1)C1CC1`, the residual activity is 89%. Consider `O=[N+]([O-])c1ccc(-c2nc(-c3ccc(F)cc3)c(-c3ccncc3)[nH]2)cc1`, for which the residual activity was found to be 92%. Consider `O=Nc1c(-c2c(O)[nH]c3ccccc23)[nH]c2ccccc12`, for which the residual activity turned out to be 81%. On the same count and under the same terms, with `CN(C)CCCn1cc(C2=C(c3c[nH]c4ccccc34)C(=O)NC2=O)c2ccccc21` the figure was 62%; with `O=C1Nc2cc(Br)ccc2/C1=C1/Nc2ccccc2/C1=N\O`, 38%. With `COc1cc2ncc(-c3ccccc3)nc2cc1OC`, the residual activity came out at 96%. As to `O=C1NC(=O)/C(=C/c2ccc3c(c2)OC(F)(F)O3)S1`, the residual activity was 102%.

In the case of `CC(=O)c1ccc(N2CCOCC2)cc1O`, the residual activity came to 106%. On to `Nc1n[nH]c2nnc(-c3c(-c4ccccc4)nn4ccccc34)cc12`, for which the residual activity is 105%.

Consider `Nc1nc(Nc2ccc(S(N)(=O)=O)cc2)nn1C(=S)Nc1c(F)cccc1F`, for which the residual activity stood at 90%.

For the compound `Cn1cnc2cc3c(Nc4cccc(Br)c4)ncnc3cc21`, the residual activity was 89%.

The residual activity is the signal under treatment as a percentage of the control signal.
